Most compounds without a hit are left out; they make up all but 4.6% or so of the library.
SKKanGAS inh: SKKanGAS growth inhibition. S. pyogenes SKKanGAS, kanamycin growth, BacTiter-Glo, 6 h. inhibition, % at 7.5 µM. hit rate 1.3% among 300,000;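 active = mean replicate score, as percent of positive control median, at least 50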;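 also: strain carries kanamycin resistance gene driven by streptokinase promoter and grows in 40 µg/ml kanamycin; loss of luminescence reflects streptokinase promoter inhibition or plain growth inhibition; 0% = median of DMSO wells and 100% = positive control at its reference dose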
TIM10 inh: TIM10 yeast growth inhibition; S. cerevisiae TIM10 strain growth, BacTiter-Glo luminescence, 24 h; inhibition, % at 10 µM; hit rate 1.4% among 330,000; AID 463195;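 active = inhibition of 40% or more at the single tested concentration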;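 also: wild-type TIM10 isogenic control strain grown at permissive 25 °C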
PfHsp90 yeast 2: reduces growth (ATP signal) of yeast expressing P. falciparum Hsp90; S. cerevisiae expressing PfHsp90, BacTiter-Glo ATP, 48 h; yeast lacking PDR1 and PDR3 efflux regulators; inhibition, % at 9.4 µM; hit rate 0.32% among 310,000; AID 504621;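 active = every replicate shows inhibition above about 80%, whatever the replicate mean, limit read from the data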;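 also: 0% = DMSO neutral controls and 100% = 20 µM radicicol positive controls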
NALP3 yeast inh: NALP3 inhibition in yeast; inhibition, % at 10 µM; AID 2825; hit rate 0.39% among 330,000; Yeast reconstituted NLRP3/ASC/caspase-1, beta-gal luminescence, 24 h;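 active = inhibition of 50% or more; inactive = inhibition below 50%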;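 also: plate controls were induced DMSO wells for no effect and uninduced yeast grown without galactose for full effect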
tim10-1 inh: inhibits growth of tim10-1 mutant yeast; S. cerevisiae tim10-1 ts strain growth, BacTiter-Glo, 24 h; inhibition, % at 20 µM; hit rate 2.2% among 330,000;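 active = inhibition of at least 40%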;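 also: mutant grown at 25 °C; 0% = DMSO wells with yeast and 100% = wells holding no yeast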
tim23-1 inh: growth inhibitors of tim23-1 mutant yeast. S. cerevisiae tim23-1 growth, BacTiter-Glo luminescence, 24 h. inhibition, % at 20 µM. hit rate 1.3% among 330,000. AID 463212;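 active = growth inhibition of the mutant yeast at or above 50%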;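 also: temperature-sensitive mutant grown at 25 °C; plate controls were DMSO-treated mutant yeast for no effect and medium wells lacking yeast for full effect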
tim10-1 confirm: confirmation of tim10-1 mutant yeast growth inhibitors; AID 463213; shares compounds with tim10-1 inh; hit rate 56% among 7,400; S. cerevisiae tim10-1 ts strain growth, BacTiter-Glo, 24 h; inhibition, % at 20 µM;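 active = inhibition of yeast growth at or above a set limit in either of two repeat tests at 20 µM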;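 also: tim10-1 mutant grown at permissive 25 °C to find synthetic lethal compounds; 0% = DMSO yeast wells and 100% = medium wells without yeast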
Starred values were filed as active, the others as inactive.

For COc1ccc2oc3cc(C)[n+]([O-])c(-c4ccc(Br)cc4)c3c2c1 the results were SKKanGAS inh 40, TIM10 inh 8, PfHsp90 yeast 2 9, NALP3 yeast inh 8, tim10-1 inh 42*, tim23-1 inh 33 and tim10-1 confirm 24.
Screening Cc1cc(C)n2nc(CNS(=O)(=O)c3ccc(CC(C)C)cc3)nc2n1 returned SKKanGAS inh -3, TIM10 inh 5, PfHsp90 yeast 2 -8, NALP3 yeast inh 7, tim10-1 inh 6 and tim23-1 inh 14.
Screening CCOC(=O)c1ccc(NC(=S)NCCc2ccc(OC)c(OC)c2)cc1 returned SKKanGAS inh -3, TIM10 inh 5, PfHsp90 yeast 2 -13, NALP3 yeast inh 10, tim10-1 inh 17 and tim23-1 inh 10.
Screening COc1ccccc1CCNC(=O)C(=O)c1cn(CC(=O)N2CCOCC2)c2ccccc12 returned SKKanGAS inh -6, TIM10 inh 14, PfHsp90 yeast 2 -8, NALP3 yeast inh 13, tim10-1 inh 11 and tim23-1 inh 7.
Cn1nc(C(F)(F)F)c(C(=O)Nc2ccc(F)cc2F)c1Sc1cccc(Cl)c1 was read as SKKanGAS inh 15, TIM10 inh 17, PfHsp90 yeast 2 -1, NALP3 yeast inh -9, tim10-1 inh 44*, tim23-1 inh 27 and tim10-1 confirm 34*.
Screening CSC1=C(C#N)C(c2ccccc2Cl)C2=C(N1)c1ccccc1C2=O (configuration not stated) returned SKKanGAS inh 1, TIM10 inh 30, PfHsp90 yeast 2 9, NALP3 yeast inh 10, tim10-1 inh 46*, tim23-1 inh 47 and tim10-1 confirm 28.
Screening COc1cc(/C=C(\C#N)c2nc3c(s2)CCCC3)ccc1O returned SKKanGAS inh 44, TIM10 inh 31, NALP3 yeast inh 37, tim10-1 inh 44*, tim23-1 inh 34 and tim10-1 confirm 12.
Screening COc1cccc(CNCc2ccc(OC)cc2OC)c1 returned SKKanGAS inh -1, TIM10 inh 1, PfHsp90 yeast 2 10, NALP3 yeast inh 15, tim10-1 inh -3 and tim23-1 inh -10.
`COc1ccc(NC(=O)COC(=O)Cc2c(F)cccc2Cl)cc1` gave SKKanGAS inh -12, TIM10 inh 4, PfHsp90 yeast 2 -1, NALP3 yeast inh 14, tim10-1 inh 43*, tim23-1 inh 18 and tim10-1 confirm 24.
O=C(c1ccc2c(=O)n(Cc3ccccc3Cl)c(=S)[nH]c2c1)N1CCOCC1 was read as SKKanGAS inh 9, TIM10 inh 5, PfHsp90 yeast 2 12, NALP3 yeast inh -8, tim10-1 inh 17 and tim23-1 inh 8.
Screening O=C(NC1CCC(=O)N(CCOc2ccccc2)CC1)OCc1ccccc1 (configuration not stated) returned SKKanGAS inh -3, TIM10 inh 3, PfHsp90 yeast 2 15, NALP3 yeast inh 0, tim10-1 inh 4 and tim23-1 inh 6.
OCCC1CN(Cc2cccc3nonc23)CCN1C1CCCCC1 (configuration not stated) was read as SKKanGAS inh -1, TIM10 inh 5, PfHsp90 yeast 2 -6, NALP3 yeast inh 15, tim10-1 inh -4 and tim23-1 inh 8.
Screening COc1cc(C(=O)n2cnc3ccccc32)c([N+](=O)[O-])cc1OC returned SKKanGAS inh 0, TIM10 inh 13, PfHsp90 yeast 2 15, NALP3 yeast inh 6, tim10-1 inh 22 and tim23-1 inh 13.
For C=CCn1c(-c2cccs2)nc2ccccc21 the results were TIM10 inh -14, PfHsp90 yeast 2 -4, NALP3 yeast inh 26, tim10-1 inh 4 and tim23-1 inh 10.
Screening CN(C)C(=O)CSc1ccccc1C(=O)OCC(=O)NC1CC1 returned TIM10 inh -1, PfHsp90 yeast 2 6, NALP3 yeast inh 6, tim10-1 inh 12 and tim23-1 inh 9.
CCCN1C/C(=C/c2ccc3c(c2)OCO3)C(=O)/C(=C/c2ccc3c(c2)OCO3)C1 was read as SKKanGAS inh 1, TIM10 inh 34, PfHsp90 yeast 2 14, NALP3 yeast inh 18, tim10-1 inh 36 and tim23-1 inh 44.
COc1ccc(C(=O)NC(=S)NCc2ccccc2)cc1OC was read as SKKanGAS inh -13, TIM10 inh -5, PfHsp90 yeast 2 -20, NALP3 yeast inh 26, tim10-1 inh 31 and tim23-1 inh 25.
COc1ccccc1CNC(=O)c1sccc1-c1ccccc1 was read as SKKanGAS inh 1, TIM10 inh 16, PfHsp90 yeast 2 -9, NALP3 yeast inh 25, tim10-1 inh 15 and tim23-1 inh 16.
`COc1ccc(CN2C(=O)[C@@H]3Cc4c([nH]c5ccccc45)C(C)(C)N3C2=O)cc1` gave SKKanGAS inh 5, TIM10 inh 27, PfHsp90 yeast 2 -74, NALP3 yeast inh 9, tim10-1 inh 44*, tim23-1 inh 43 and tim10-1 confirm 22.
For CCc1cc2ccc(OC)cc2nc1SCC(=O)NNC(=O)c1ccco1 the results were SKKanGAS inh 4, TIM10 inh 26, PfHsp90 yeast 2 -15, NALP3 yeast inh 12, tim10-1 inh 43*, tim23-1 inh 49 and tim10-1 confirm 24.
Cc1csc(-c2coc3cc(O)cc(C)c3c2=O)n1 was read as SKKanGAS inh 6, TIM10 inh 16, PfHsp90 yeast 2 -21, NALP3 yeast inh 30, tim10-1 inh 43*, tim23-1 inh 50 and tim10-1 confirm 9.
For COc1cccc(NC(=O)c2ccccc2Oc2ccccc2)c1 the results were SKKanGAS inh 11, TIM10 inh 12, PfHsp90 yeast 2 10, NALP3 yeast inh -2, tim10-1 inh 10 and tim23-1 inh 26.
For Cc1cccc2nc(COc3ccc(Cl)c4cccnc34)cn12 the results were SKKanGAS inh 3, TIM10 inh 28, PfHsp90 yeast 2 -12, NALP3 yeast inh 35, tim10-1 inh 40*, tim23-1 inh 44 and tim10-1 confirm 36*.
For CCOC(=O)N1CCN(C(=O)/C(=C/c2cccs2)NC(=O)c2cccs2)CC1 the results were SKKanGAS inh -7, TIM10 inh 3, PfHsp90 yeast 2 25, NALP3 yeast inh 28, tim10-1 inh 10 and tim23-1 inh 10.
Screening Cc1ccc2[nH]c3c(=O)n4c(nc3c2c1)SCC4 returned SKKanGAS inh 16, TIM10 inh 25, PfHsp90 yeast 2 -10, NALP3 yeast inh 5, tim10-1 inh 45*, tim23-1 inh 22 and tim10-1 confirm 30.
